Where “and” joins values, the source holds several entries; their conditions need not be identical. Equal values may be shown once. The campaign covered roughly 5,500 compounds. About 2,000 (36%) were called active. About 18% were inconclusive and are not listed. Rule as the data show it: active = normalized growth mostly below about 0.91 (no sharp cut-off); inconclusive = no clear call, values can overlap the other calls; inactive = mostly above about 0.92. Some of the results follow. The source holds several records for some structures; these can differ, active in one and inactive in another.
Test: chemical genetic growth profiling, strain panel (AID 1159580);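 also: tested at 20 µM; growth read once vehicle control cultures reached saturation at 30 °C; 1 = growth at the plate median or of vehicle wells; lower values mean less growth of the strain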
Conditions: growth OD

What does the source list for `O=C(Nc1ccc([N+](=O)[O-])cc1Cl)c1cc(Cl)ccc1O`?
normalized growth (S. cerevisiae deletion strains, locus YJR075W, strain HOC1, stronger effect = lower value): 0.815 (active) and 0.99 (inactive); normalized growth (S. cerevisiae deletion strains, locus YKL009W, strain mrt4, stronger effect = lower value): 1.2 [resistant] (active); normalized growth (S. cerevisiae deletion strains, locus YKL068W, stronger effect = lower value): 1 (inactive); normalized growth (S. cerevisiae deletion strains, locus YKL085W, strain MDH1 (second series), stronger effect = lower value): 1.04 (inactive); normalized growth (S. cerevisiae deletion strains, locus YKL085W, strain MDH1, stronger effect = lower value): 1.04 (inactive); normalized growth (S. cerevisiae deletion strains, locus YKL160W, strain elf1, stronger effect = lower value): 0.773 (active); normalized growth (S. cerevisiae deletion strains, locus YKR001C, strain vps1, stronger effect = lower value): 0.459 (active); normalized growth (S. cerevisiae deletion strains, locus YKR026C, strain gcn3, stronger effect = lower value): 0.978 (inactive); normalized growth (S. cerevisiae deletion strains, locus YKR091W, strain srl3, stronger effect = lower value): 0.938 (inactive); normalized growth (S. cerevisiae deletion strains, locus YLL001W, strain dnm1, stronger effect = lower value): 0.971 (inactive); normalized growth (S. cerevisiae deletion strains, locus YLL026W, stronger effect = lower value): 0.939 (inactive); normalized growth (S. cerevisiae deletion strains, locus YLL041C, strain sdh2, stronger effect = lower value): 0.931 (inactive); normalized growth (S. cerevisiae deletion strains, locus YLR027C, strain aat2, stronger effect = lower value): 0.92 (active); normalized growth (S. cerevisiae deletion strains, locus YLR039C, strain RIC1, stronger effect = lower value): 0.289 (active); normalized growth (S. cerevisiae deletion strains, locus YLR058C, strain SHM2, stronger effect = lower value): 0.948 (inactive); normalized growth (S. cerevisiae deletion strains, locus YLR102C, strain apc9, stronger effect = lower value): 1 (inactive); normalized growth (S. cerevisiae deletion strains, locus YLR113W, strain HOG1, stronger effect = lower value): 1.01 (inactive); normalized growth (S. cerevisiae deletion strains, locus YLR221C, strain rsa3, stronger effect = lower value): 0.906 (active); normalized growth (S. cerevisiae deletion strains, locus YLR258W, strain gsy2, stronger effect = lower value): 0.977 (inactive); normalized growth (S. cerevisiae deletion strains, locus YLR262C, strain YPT6 (second series), stronger effect = lower value): 0.241 (active); normalized growth (S. cerevisiae deletion strains, locus YLR262C, strain YPT6, stronger effect = lower value): 0.193 (active); normalized growth (S. cerevisiae deletion strains, locus YLR268W, strain sec22, stronger effect = lower value): 0.964 (inactive); normalized growth (S. cerevisiae deletion strains, locus YLR320W, strain mms22, stronger effect = lower value): 0.833 (active); normalized growth (S. cerevisiae deletion strains, locus YLR330W, strain CHS5, stronger effect = lower value): 0.942 (inactive); normalized growth (S. cerevisiae deletion strains, locus YLR342W, strain FKS1 (second series), stronger effect = lower value): 0.667 (active); normalized growth (S. cerevisiae deletion strains, locus YLR342W, strain FKS1, stronger effect = lower value): 0.967 (inactive); normalized growth (S. cerevisiae deletion strains, locus YLR357W, strain rsc2, stronger effect = lower value): 1.02 (inactive); normalized growth (S. cerevisiae deletion strains, locus YLR370C, strain arc18, stronger effect = lower value): 0.949 (inactive); normalized growth (S. cerevisiae deletion strains, locus YLR371W, strain rom2, stronger effect = lower value): 1 (inactive); normalized growth (S. cerevisiae deletion strains, locus YLR384C, strain iki3, stronger effect = lower value): 1.09 [resistant] (active); normalized growth (S. cerevisiae deletion strains, locus YLR418C, strain cdc73, stronger effect = lower value): 0.793 (active); normalized growth (S. cerevisiae deletion strains, locus YML016C, strain PPZ1, stronger effect = lower value): 0.975 (inactive); normalized growth (S. cerevisiae deletion strains, locus YML120C, strain ndi1, stronger effect = lower value): 0.975 (inactive); normalized growth (S. cerevisiae deletion strains, locus YML124C, strain tub3, stronger effect = lower value): 1.17 [resistant] (active); normalized growth (S. cerevisiae deletion strains, locus YMR058W, strain fet3, stronger effect = lower value): 0.966 (inactive); normalized growth (S. cerevisiae deletion strains, locus YMR078C, strain ctf18, stronger effect = lower value): 1.17 [resistant] (active); normalized growth (S. cerevisiae deletion strains, locus YMR125W, strain sto1, stronger effect = lower value): 0.999 (inactive); normalized growth (S. cerevisiae deletion strains, locus YMR129W, stronger effect = lower value): 0.937 (inactive); normalized growth (S. cerevisiae deletion strains, locus YMR205C, strain PFK2, stronger effect = lower value): 0.759 (active); normalized growth (S. cerevisiae deletion strains, locus YMR223W, strain ubp8, stronger effect = lower value): 1.09 (inactive); normalized growth (S. cerevisiae deletion strains, locus YMR231W, strain pep5, stronger effect = lower value): 0.901 (active); normalized growth (S. cerevisiae deletion strains, locus YMR263W, strain SAP30, stronger effect = lower value): 0.991 (inactive); normalized growth (S. cerevisiae deletion strains, locus YMR307W, strain GAS1, stronger effect = lower value): 0.393 (active) and 0.947 (inactive); normalized growth (S. cerevisiae deletion strains, locus YNL067W, strain RPL9B, stronger effect = lower value): 0.925 (inactive); normalized growth (S. cerevisiae deletion strains, locus YNL071W, strain lat1, stronger effect = lower value): 0.809 (active); normalized growth (S. cerevisiae deletion strains, locus YNL153C, strain GIM3, stronger effect = lower value): 0.924 (inactive) and 0.687 (active); normalized growth (S. cerevisiae deletion strains, locus YNL175C, strain NOP13, stronger effect = lower value): 0.868 (active); normalized growth (S. cerevisiae deletion strains, locus YNL183C, strain NPR1, stronger effect = lower value): 0.933 (inactive); normalized growth (S. cerevisiae deletion strains, locus YNL197C, strain WHI3, stronger effect = lower value): 0.789 (active); normalized growth (S. cerevisiae deletion strains, locus YNL209W, strain ssb2, stronger effect = lower value): 0.925 (active); normalized growth (S. cerevisiae deletion strains, locus YNL224C, strain SQS1, stronger effect = lower value): 0.972 (inactive); normalized growth (S. cerevisiae deletion strains, locus YNL233W, strain BNI4, stronger effect = lower value): 0.803 (active); normalized growth (S. cerevisiae deletion strains, locus YNL248C, strain rpa49, stronger effect = lower value): 0.969 (inactive); normalized growth (S. cerevisiae deletion strains, locus YNL250W, strain rad50, stronger effect = lower value): 1.01 (inactive); normalized growth (S. cerevisiae deletion strains, locus YNL271C, strain bni1, stronger effect = lower value): 0.999 (inactive); normalized growth (S. cerevisiae deletion strains, locus YNL298W, strain CLA4, stronger effect = lower value): 1 (inactive); normalized growth (S. cerevisiae deletion strains, locus YNL307C, strain MCK1, stronger effect = lower value): 0.986 (inactive); normalized growth (S. cerevisiae deletion strains, locus YNL322C, strain KRE1 (second series), stronger effect = lower value): 1.06 (inactive); normalized growth (S. cerevisiae deletion strains, locus YNL322C, strain KRE1, stronger effect = lower value): 0.921 (active) and 0.992 (inactive); normalized growth (S. cerevisiae deletion strains, locus YNR049C, strain mso1, stronger effect = lower value): 1 (inactive); normalized growth (S. cerevisiae deletion strains, locus YNR052C, strain pop2, stronger effect = lower value): 1.12 [resistant] (active); normalized growth (S. cerevisiae deletion strains, locus YOL006C, strain TOP1, stronger effect = lower value): 0.632 (inactive); normalized growth (S. cerevisiae deletion strains, locus YOL012C, strain htz1): 0.729 (inactive); normalized growth (S. cerevisiae deletion strains, locus YOL147C, strain pex11, stronger effect = lower value): 1.19 [resistant] (active); normalized growth (S. cerevisiae deletion strains, locus YOR001W, strain rrp6, stronger effect = lower value): 0.944 (inactive); normalized growth (S. cerevisiae deletion strains, locus YOR061W, strain CKA2, stronger effect = lower value): 0.969 (inactive); normalized growth (S. cerevisiae deletion strains, locus YOR069W, strain VPS5, stronger effect = lower value): 0.96 (inactive); normalized growth (S. cerevisiae deletion strains, locus YOR070C, strain gyp1, stronger effect = lower value): 0.842 (active); normalized growth (S. cerevisiae deletion strains, locus YOR080W, strain dia2, stronger effect = lower value): 0.904 (active); normalized growth (S. cerevisiae deletion strains, locus YOR083W, strain WHI5 (second series), stronger effect = lower value): 0.751 (active); normalized growth (S. cerevisiae deletion strains, locus YOR083W, strain WHI5, stronger effect = lower value): 0.88 (active); normalized growth (S. cerevisiae deletion strains, locus YOR106W, strain vam3, stronger effect = lower value): 0.843 (active); normalized growth (S. cerevisiae deletion strains, locus YOR136W, strain idh2, stronger effect = lower value): 1.03 (inactive); normalized growth (S. cerevisiae deletion strains, locus YOR144C, strain elg1, stronger effect = lower value): 1.19 [resistant] (active); normalized growth (S. cerevisiae deletion strains, locus YOR184W, strain ser1, stronger effect = lower value): 1.03 (inactive); normalized growth (S. cerevisiae deletion strains, locus YOR231W, strain MKK1, stronger effect = lower value): 1.01 (inactive); normalized growth (S. cerevisiae deletion strains, locus YOR265W, strain rbl2, stronger effect = lower value): 0.928 (active); normalized growth (S. cerevisiae deletion strains, locus YOR270C, strain vph1, stronger effect = lower value): 0.666 (active); normalized growth (S. cerevisiae deletion strains, locus YOR290C, strain snf2, stronger effect = lower value): 0.98 (inactive); normalized growth (S. cerevisiae deletion strains, locus YOR316C, strain cot1, stronger effect = lower value): 1.02 (inactive); normalized growth (S. cerevisiae deletion strains, locus YPL051W, strain arl3, stronger effect = lower value): 0.607 (active); normalized growth (S. cerevisiae deletion strains, locus YPL055C, strain LGE1, stronger effect = lower value): 0.731 (active); normalized growth (S. cerevisiae deletion strains, locus YPL078C, strain atp4, stronger effect = lower value): 0.866 (active); normalized growth (S. cerevisiae deletion strains, locus YPL106C, strain sse1, stronger effect = lower value): 0.962 (inactive); normalized growth (S. cerevisiae deletion strains, locus YPL240C, strain hsp82, stronger effect = lower value): 1.01 (inactive); normalized growth (S. cerevisiae deletion strains, locus YPL256C, strain CLN2, stronger effect = lower value): 0.994 (inactive); normalized growth (S. cerevisiae deletion strains, locus YPR119W, strain clb2, stronger effect = lower value): 1.06 (inactive); normalized growth (S. cerevisiae deletion strains, locus YPR141C, strain kar3, stronger effect = lower value): 1.02 (inactive); normalized growth (S. cerevisiae deletion strains, locus YPR163C, strain tif3, stronger effect = lower value): 1.04 (inactive); normalized growth (S. cerevisiae deletion strains, locus YPR167C, strain met16, stronger effect = lower value): 1.06 (inactive); normalized growth (S. cerevisiae deletion strains, strain wtn01, stronger effect = lower value): 1.03 (inactive); normalized growth (S. cerevisiae strains, strain wild type, stronger effect = lower value): 0.904 (inactive)

Reference: PubChem BioAssay AID1159580 (chemical genetic matrix, 2015)
